Shown are actives, neighbours in structure and some others; about 2.4% of the full set was active somewhere.
ERK AVP inh: inhibitors of vasopressin-stimulated ERK signaling pathway; HEK293-V1b, vasopressin-stimulated pERK AlphaScreen; Potency, µM (titrated, usually from 57.5 µM), without a hit: top-dose activity, negative = inhibition, usual class: inhibitors; hit rate 0.99% among 72,000; AID 995; further: potency means the concentration at half of the fitted maximal effect; on the % scale 0 is the no-effect control and ±100 the full control effect; nearly all actives have a fitted effect of over 55% in size
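HEK293 cells stably expressing V1b receptor, seeded overnight in 1% FBS, were treated with compounds for 30 min at 37C, then stimulated 5 min with 25 nM vasopressin; phospho-ERK read by AlphaScreen SureFire after lysis.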
BRCT PPI green: BRCA1 BRCT-phosphoprotein interaction inhibition. hit rate 0.05% among 75,000. Potency, µM (highest dose often 76.9 µM), inactives show at the top dose activity change, negative = inhibition, actives largely listed as inhibitors. P38398. BRCA1 BRCT-phosphopeptide binding, green fluorescence polarization;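 further: potency means the concentration at half of the fitted maximal effect; plate controls were peptide without protein for full effect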
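Compounds were incubated for 12 min at room temperature with a complex of 100 nM fluorescein-tagged pBACH1 decapeptide and 250 nM His-tagged BRCT protein. Buffer was phosphate pH 7.3 with EDTA, DTT and Tween 20. Disruption of binding lowers the polarization signal.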
BRCT inh red: inhibitors of human BRCA1 BRCT-phosphoprotein interaction (red fluorophore) | BRCT-phosphopeptide binding, red fluorescence polarization | hit rate 0.03% among 75,000 | Potency, µM (series often up to 76.9 µM), without a hit: at the highest dose activity change, negative = inhibition, usual class: inhibitors | P38398; further: on the % scale 0 is the no-effect control and ±100 the full control effect
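Fluorescence polarization: 100 nM His-tagged BRCA1 BRCT with 100 nM TAMRA-labelled phospho-BACH1 decapeptide, phosphate buffer pH 7.3 with 150 mM NaCl, DTT, 0.01% Tween 20; 12 min RT. Binding inhibition seen as FP decrease.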
DNA Pol III inh: inhibitors of bacterial DNA polymerase III holoenzyme | Potency, µM (titrated, usually from 57.1 µM), for inactives: at the top dose activity change, negative = inhibition | reconstituted DNA polymerase III holoenzyme replication, biochemical | hit rate 0.25% among 71,000; further: potency means the concentration at half of the fitted maximal effect; on the % scale 0 is the no-effect control and ±100 the full control effect
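Reconstituted *E. coli* holoenzyme (0.35 nM Pol III, 1 nM beta, 154 nM SSB, 2 nM primase) was preincubated with compound for 15 min at RT. Synthesis on 1.4 nM ssM13Gori ran 35 min, then was stopped with PicoGreen/EDTA and read as dsDNA fluorescence.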
TsaE inh: displaces an ADP probe from E. coli YjeE (TsaE) | P0AF67 | purified YjeE enzyme, qHTS inhibition assay | Potency, µM | hit rate 0.05% among 71,000 | AID 605
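Fluorescence polarization of a BODIPY Texas Red–ADP probe (2 uM) bound to purified YjeE (10 uM) was read after 15 min room-temperature incubation with compounds. Loss of polarization marks inhibitors; ADP serves as titrated control.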
ALOX15 inhib: blocks human 15-lipoxygenase activity; P16050; Potency, µM (highest dose often 57.1 µM), for inactives: top-dose activity change, negative = inhibition, most hits filed as inhibitors; hit rate 1.4% among 74,000; AID 887; purified 15hLO-1, xylenol orange hydroperoxide absorbance; further: potency means the concentration at half of the fitted maximal effect; on the % scale 0 is the no-effect control and ±100 the full control effect; nearly all actives have a fitted effect of over 55% in size
Target sequence (P16050 whole entry, looked up): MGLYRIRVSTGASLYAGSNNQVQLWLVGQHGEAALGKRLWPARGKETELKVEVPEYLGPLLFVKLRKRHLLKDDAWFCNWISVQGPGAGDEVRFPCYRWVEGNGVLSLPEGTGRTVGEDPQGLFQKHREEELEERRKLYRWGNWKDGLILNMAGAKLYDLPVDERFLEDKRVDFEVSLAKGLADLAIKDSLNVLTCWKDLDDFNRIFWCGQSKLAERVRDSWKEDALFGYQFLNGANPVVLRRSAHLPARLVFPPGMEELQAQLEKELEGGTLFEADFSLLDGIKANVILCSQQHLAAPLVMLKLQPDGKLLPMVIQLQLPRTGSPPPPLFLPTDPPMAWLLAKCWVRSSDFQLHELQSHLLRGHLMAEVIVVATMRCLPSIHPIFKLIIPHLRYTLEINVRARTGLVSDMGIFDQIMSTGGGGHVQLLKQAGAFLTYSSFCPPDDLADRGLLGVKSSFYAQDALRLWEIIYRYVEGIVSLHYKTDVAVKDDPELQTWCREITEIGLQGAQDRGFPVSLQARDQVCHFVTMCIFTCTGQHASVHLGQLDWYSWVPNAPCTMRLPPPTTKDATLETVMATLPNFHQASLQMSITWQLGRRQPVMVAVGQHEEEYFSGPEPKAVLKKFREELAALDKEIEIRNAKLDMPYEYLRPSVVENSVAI
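40 nM 15hLO-1 + cpd, 15 min RT; start w/ 50 uM AA (final), 6 min RT; stop/detect w/ 200 uM XO + 300 uM Fe(II) in 50 mM H2SO4, 30 min; A573/A405. Buffer 25 mM Hepes pH 7.5, 0.01% Triton X-100. No-enzyme wells as negative control.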
Starred values were filed as active, the others as inactive; i = inactive; u = inconclusive; x = not tested or not shown; ! = repeats disagree; [ ] = another dose, or the depositor's remark. The call rests on the fitted dose curve; in most records, active means well fitted curve in the direction sought with a large enough effect; inconclusive means small, poorly fitted or top-dose-only effect, or another doubt; inactive means no such curve, though single readings can be large; an effect the other way counts as inactive or inconclusive.

SMILES	ERK AVP inh	BRCT PPI green	BRCT inh red	DNA Pol III inh	TsaE inh	ALOX15 inhib
Nc1ncnc2nc[nH]c12.Nc1ncnc2nc[nH]c12.[Cl][Pt]([Cl])([Cl])[Cl]	x	x	x	2.5µM*	i	x
COC(=O)[C@@H](NC(=O)NC1CCCc2ccccc21)C(C)C (some centres undefined)	8%	2%	0%	-3%	i	1%
O=C1C=CC2=C3c4cc(O)c(O)cc4C[C@@]3(O)COC2=C1O	x	x	x	0.02µM*	u	x
CCn1c(SCc2ccc(C(=O)OC)o2)nc2sc3c(c2c1=O)CCCC3	-14%	2%	1%	11%	i	-15%
O=C(O)[C@H](/C=C\c1ccccc1)c1ccccc1	-2%[11.5 µM]	1%[15.4 µM]	1%[15.4 µM]	1%[11.4 µM]	i	-3%[11.4 µM]
CN(Cc1ccccc1)S(=O)(=O)c1ccc(S(=O)(=O)N2CCN(CCC#N)CC2)cc1	3%	-1%	0%	-1%	i	0%
COc1ccc(C(=O)CSc2nnc(CNC(=O)c3ccc(OC)cc3)n2C)cc1	-9%	0%	-2%	-3%	i	-7%
Cc1ccc(CNC2=NCCCCC2)n1C	-9%	0%	0%	0%	i	20µM*
O=C(Nc1cccc(-c2nc3cc(Cl)ccc3o2)c1)C1CCCO1 (centres undefined)	20µM*	3%	1%	-7%	i	-4%
Cc1cc(NO)nc(-c2ccc(Br)cc2)n1	-46%	-2%	1%	-4%	i	16µM*
CC/C=C\C/C=C\C/C=C\CCCCCCCC(=O)O	16%	-3%	1%	-9%	i	0.13µM*
Cc1cccc(Nc2ccccc2C(=O)O)c1C	7%	-1%[3.08 µM]	-2%	2.5µM*	i	-6%
COc1ccccc1OC[C@H](O)CN1CCN(CC(=O)Nc2c(C)cccc2C)CC1	-15%	-2%	-1%	15%	i	11%
COc1ccc2c(c1)Cc1cc(N=[N+]([O-])c3ccc4c(c3)Cc3cc(OC)ccc3-4)ccc1-2	2%[11.5 µM]	7%[15.4 µM]	0%[15.4 µM]	-2%[11.4 µM]	i	4µM*
OCC(CO)(CBr)CBr	-10%	-2%	-1%	-1%	i	4%
Cc1ccc(C(=O)[C@@H]2[C@@H]3[C@@H](C(=O)[C@@H]4OC[C@H]3O4)[C@@H]3C=Cc4ccccc4N23)cc1	x	x	x	-3%	i	x
COc1ccc(Cn2nnnc2CN(Cc2cc3cc(C)ccc3[nH]c2=O)C2CCCC2)cc1	-15%	-1%	1%	-3%	i	5%
COc1ccc(NC(=O)c2cc(-c3ccc(C)o3)nc3ccccc23)cc1OC	-16%	0%	-1%	-4%	i	32µM*
N.N.O=C(O)C1(C(=O)O)CCC1.[Pt]	-6%	-2%[3.08 µM]	1%	7.9µM*	i	0.63µM*
O=C(c1csnn1)N1CCC2(CCCN(Cc3ccccc3)C2)CC1	10%	-3%	-1%	2%	i	4%
COc1ccccc1NC(=O)N(Cc1ccco1)Cc1cc2cc(C)cc(C)c2[nH]c1=O	-21%	4%	1%	-3%	i	10µM*
Cc1cccc(N2CCN(CC(=O)NCC3CCCCC3)CC2)c1C	25µM*	-1%	1%	-6%	i	u
CCN(CC)c1ccc(NC(=O)c2ccc(Br)o2)c(C)c1	25µM*	-1%	0%	-2%	i	u
C/C=C1\C2C=C(C)C[C@@]1(N)c1ccc(=O)[nH]c1C2	-6%	-1%[3.08 µM]	-1%	x	x	15%
O=C(Nc1cccc(Br)c1)c1ccn[nH]1	18%	1%	-1%	-2%	i	10µM*
SMILES	ERK AVP inh	BRCT PPI green	BRCT inh red	DNA Pol III inh	TsaE inh	ALOX15 inhib
OC(COc1ccc2cc(Br)ccc2c1)CN1CCCC1 (centres undefined)	-19%	2%	-1%	-1%	i	-9%
CC(=O)c1ccc2c3c(ccc(O)c13)CC2	32µM*	0%	1%	-3%[11.4 µM]	i	u
Cc1nc2oc3c(NCc4ccccn4)ncnc3c2c2c1COC(C)(C)C2	25µM*	18%	-9%	-11%	i	13%
COC(=O)CSCc1nc2ccccc2[nH]c1=O	-26%	20%	-1%	-10%	i	13µM*
CC1CCCCN1CCNS(=O)(=O)c1ccc2c(c1)oc(=O)n2C (centres undefined)	23%	-3%	-2%	2%	i	10%
Cc1cnc(CNc2ncnc3ccc(-c4ccccc4C)cc23)cn1	-29%	0%	0%	-3%	i	2%
CC1=CCc2c(cc3oc(C)cc(=O)c3c2O)OC1	7%	-1%[3.08 µM]	1%	x	x	20µM*
O=C(O)/C=C/c1ccc(O)c(O)c1	-1%	2%	-2%	x	x	-5%
CCN1CCCC1CN(Cc1cc2ccc(C)c(C)c2[nH]c1=O)C(=O)Nc1ccccc1OC (centres undefined)	-14%	-2%	-1%	-2%	i	3%
O=C(c1ccco1)N1CCN(c2ncnc3c(-c4ccccc4)nsc23)CC1	25µM*	3%	1%	5%	i	-19%
C=CS(=O)(=O)c1ccc(Oc2ccc(S(=O)(=O)C=C)cc2)cc1	2.5µM*	0%	0%	1%	i	-3%
CN(C)c1ccc(-c2nc(Nc3ccncc3)c3ccccc3n2)cc1	16µM*	0%	1%	-8%	i	-25%
COc1ccc(Nc2ncc3c(n2)CC(c2ccc(OC)cc2)CC3=O)cc1 (centres undefined)	-20%	-2%	0%	-2%	i	-18%
COc1cc(-c2nnc3sc(-c4ccco4)nn23)cc(OC)c1OC	-19%	-1%	0%	-9%	i	-3%
COc1ccc(-n2nc3cc(C)c(N)c(Br)c3n2)cc1	32µM*	1%	-1%	-10%	i	16µM*
COc1ccc(CNc2nc(-c3ccc(N(C)C)cc3)nc3ccccc23)c(OC)c1	-14%	3%	-3%	-1%	i	10µM*
CN(CCc1ccccn1)c1ccc2c(c1)Cc1ccccc1-2	-5%[11.5 µM]	-2%[15.4 µM]	-1%[15.4 µM]	-5%[11.4 µM]	i	9%[11.4 µM]
Cc1nc2cnc(N3CCN(C)CC3)nc2n(Cc2cccs2)c1=O	-17%	-1%	0%	-5%	i	6%

Screening data (PubChem BioAssay)
